Most compounds without a hit are left out; they make up all but 1.4% or so of the library.
p-CIP stab down: p/CIP protein destabilization. F442A p/CIP-EGFP cells, EGFP fluorescence, 16 h. actives 0.01% (n = 290,000). Q05BA5. decrease of EGFP signal, % at 10 µM. AID 1984;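 active = EGFP signal decrease of at least 30% at 10 µM or well 3 SD below plate mean, unless failing retest; inactive = the rest, including hits failing retest or dose response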
MIN6 prolif: MIN6 beta-cell proliferation induction; MIN6 cells proliferation, ATPlite luminescence, 48 h; cells starved in 0.2% serum; 100% = growth in 10% serum; proliferation, % at 10 µM; actives 0.29% (n = 330,000); AID 2380;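 active = compounds whose signal lies at least 3.5 SD above the mean of all wells on their plate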;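 also: 0% = DMSO-treated cells in low-serum medium and 100% = 10% serum control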
HTR5A inv ctr: counter-screen for OPRM1-OPRD1 inverse agonists: human HTR5A inverse agonism | actives 0.083% (n = 340,000) | inhibition, % at 9.3 µM | HTR5A cell line, luminescence | P47898 | AID 504634; in the data active = inhibition mostly above about 23%, no sharp cut-off; inactive = mostly below about 18%;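 also: 0% = cells with DMSO and 100% = no-cell wells with DMSO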
MOR-DOR ag: OPRM1-OPRD1 heterodimerization agonism; P35372+P41143; cells, luminescence; actives 0.3% (n = 340,000); activation, % at 9.3 µM; in the data active = activation above about 18%;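 also: 0% = vehicle-treated cells and 100% = reference agonist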
HTR5A ag: counter-screen for OPRM1-OPRD1 agonists: human HTR5A agonism. P47898. HTR5A agonist assay, luminescence, cell-based. activation, % at 9.3 µM. actives 0.61% (n = 340,000). AID 504692; in the data active = activation mostly above about 9.5%, no sharp cut-off; inactive = mostly below about 7.6%;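 also: 0% = cells with vehicle only and 100% = reference agonist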
OPRM1-OPRD1 inv: inverse agonist of human OPRM1-OPRD1 heterodimerization; cell-based MOR-DOR heterodimer luminescence, inverse agonism; actives 0.21% (n = 340,000); inhibition, % at 9.3 µM; AID 504357; in the data active = inhibition above about 22%, passing the limit was not always enough;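 also: 0% = cells with DMSO and 100% = wells without cells with DMSO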
* marks the source's active call; other numbers are inactive results; . = no result shown.

SMILES	p-CIP stab down	MIN6 prolif	HTR5A inv ctr	MOR-DOR ag	HTR5A ag	OPRM1-OPRD1 inv
O=C(NC(=S)Nc1ccc(O)cc1)c1ccccc1Cl	-15.0	-2.6	1.7	-1.9	-3.1	9.4
CN(C1CCS(=O)(=O)C1)S(=O)(=O)c1cccc2nsnc12 (stereo unspecified)	-0.9	-0.9	-0.8	-1.8	0.4	7.5
Cc1ccc(NC(=S)NCCO)c(C)c1	-7.1	-2.6	13.9	-2.3	12.3*	9.7
Cn1c(=O)c2c(nc(C3CC4C5CCC(C5)C4C3)n2C)n(C)c1=O (stereo unspecified)	.	.	12.2	-1.7	-3.2	8.5
CCCC1CCC(=NNS(=O)(=O)c2ccc(C)c([N+](=O)[O-])c2)CC1 (stereo unspecified)	1.7	-4.2	-45.1	1.2	13.2*	-7.0
CCn1c(C)nc2cc(C(=O)N/N=C/c3ccccc3C)ccc21	-1.5	0.5	-24.6	-1.2	9.2	6.3
Cc1ccc2[nH]cc(CCNC(=O)C3CCCO3)c2c1 (stereo unspecified)	7.8	-2.1	-41.8	0.3	11.3*	-1.2
N#CC1C(=O)NC(c2ccccc2)=CC1c1ccccc1 (stereo unspecified)	.	.	52.1*	-13.8	-13.4	69.0*
COc1ccc(Nc2nc(N)nc(CCl)n2)cc1	-3.5	-4.4	-175.8	21.2*	48.4*	-107.9
Cc1csc(NC(=O)c2c(O)c3c(n(CC(C)C)c2=O)CCCC3)n1	2.3	-3.2	-15.3	-3.1	11.4*	18.3
COc1cccc(CNC(=O)CCS(=O)(=O)c2cccc3nsnc23)c1	-4.1	4.7	17.3	-1.2	-6.6	7.2
CC(C)Sc1nc2c(cnn2-c2ccccc2)c(=O)[nH]1	-8.1	4.1	6.7	-0.1	-2.4	0.3
CCc1ccc(C(=O)COC(=O)CNC(=O)C2CCCCC2)cc1	.	-0.4	-7.7	-0.8	1.7	5.3
CN(Cc1ccc(OC(F)F)cc1)C(=O)c1cccc(S(=O)(=O)N2CCN(Cc3ccccc3)CC2)c1	.	.	-6.2	1.4	2.3	-7.4
N/C(=N\OC(=O)/C=C/c1ccc(Br)cc1)c1ccccn1	-1.9	-2.7	-2.9	2.5	10.4*	-12.6
COc1ccccc1C(=O)N/C(=C\c1cn(C)c2ccccc12)C(=O)N1CCOCC1	-1.7	4.4	16.4	-2.7	10.6*	14.2
Fc1cccc(NCCc2c[nH]c3ccccc23)n1	3.1	-1.3	11.7	4.5	-3.0	-26.1
COc1cc(N=Nc2ccc(C)cc2S(N)(=O)=O)c(C)cc1N	.	.	-35.0	-2.3	9.8*	12.0
C=CCOc1ccccc1CN(C(=O)CCl)c1ccc2c(c1)OCO2	-4.8	-4.1	-142.3	45.1*	53.1*	-240.1
C#CC(=O)N(c1ccc(OC)cc1OC)C(C(=O)NC1CCCC1)c1cccs1 (stereo unspecified)	-8.1	-5.2	-121.4	52.1*	43.3*	-274.2
COc1ccc(C2C(C#N)=C(N)Oc3c2c(C)nn3-c2ccccc2)cc1Cn1nc(C)c([N+](=O)[O-])c1C (stereo unspecified)	-3.1	-1.2	-40.4	0.3	13.7*	-1.8
CCN(c1ccccc1)S(=O)(=O)c1ccc(OC)c(NC(=O)c2cc(Cl)ccn2)c1	.	-1.6	25.4	-2.9	-2.9	18.6
COC(=O)/C(N=Nc1cccc(C(F)(F)F)c1)=C(\C)O	-49.3	3.3	-19.9	1.8	0.2	-9.9
COC(=O)c1c(N2C(=O)Nc3ccccc3N2O)sc(C)c1C	0.6	-2.4	2.5	-0.9	2.1	5.5
CNc1ncc(C(=O)c2ccc(F)cc2)s1	11.8	10.2*	8.2	0.1	-3.2	-0.5
COc1ccc(C(=O)OCC(=O)c2ccc[nH]2)c(OC)c1	.	0.5	13.4	-4.2	-3.3	22.0
CC(C)(C)C(=O)N1CCC(O)(CS(=O)(=O)Cc2ccc(Cl)cc2)CC1	-1.1	-0.1	-37.7	-2.8	12.3*	13.9
CCn1c(SCC(=O)Nc2ccc(N3CCOCC3)cc2)nnc1-c1ccco1	.	-1.1	23.1	-3.3	-1.9	16.0
Cc1ccc(S(=O)(=O)N(C)C)cc1NC(=O)COC(=O)Cc1n[nH]c(=O)c2ccccc12	2.4	0.7	-2.9	-3.6	1.2	18.2
COc1ccc(CNC(=O)c2cc3c(s2)CS(=O)C3)cc1 (stereo unspecified)	-3.3	-1.7	14.9	0.4	-5.1	-2.1
